The text below walks through data of PubChem BioAssay.

Structures are written as SMILES. Active and inactive are the calls of the source. How the calls were made is not given here.

Sequence of Pantothenate synthetase (Mycobacterium tuberculosis (strain ATCC 25618 / H37Rv)) (P9WIL5 whole entry, looked up): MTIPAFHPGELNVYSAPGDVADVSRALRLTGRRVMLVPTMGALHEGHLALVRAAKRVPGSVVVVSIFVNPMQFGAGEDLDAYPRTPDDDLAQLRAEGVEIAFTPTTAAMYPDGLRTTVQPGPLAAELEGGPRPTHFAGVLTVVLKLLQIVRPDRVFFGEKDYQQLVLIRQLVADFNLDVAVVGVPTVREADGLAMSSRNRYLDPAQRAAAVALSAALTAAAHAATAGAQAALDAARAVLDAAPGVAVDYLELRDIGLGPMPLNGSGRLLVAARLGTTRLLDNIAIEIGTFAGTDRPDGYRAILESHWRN

The test concerns the target Pantothenate synthetase (Mycobacterium tuberculosis (strain ATCC 25618 / H37Rv)) (UniProt P9WIL5). Kind of test: Recombinant Mtb pantothenate synthetase (PanC) inhibitors, coupled enzyme, confirmatory (AID 375).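 Further: 0% = full reaction with vehicle and 100% = no enzyme background.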 The note with it: coupled enzyme assay; at 10 µM, active compounds read high.
As a reminder, the inhibition is the change of the read-out against control, counted positive when it falls. For `CCOC(=O)N1CCC(Nc2c(-c3ccc(C)cc3)c(=O)c2=O)CC1`, the inhibition is 0% (inactive). For `O=C(COc1ccc(Cl)cc1)Nc1ncccn1` the value was 9% (inactive). Then `CN(Cc1ccco1)C(=O)Cn1c(=O)oc2cc(S(=O)(=O)NCc3ccccc3)ccc21`, with 0% (inactive); and `CCOc1ccc(-c2nnc(N)s2)cc1`, with 0% (inactive); and `CCOC(=O)Cc1nnc(NC(=O)CSc2nnc3c4ccccc4n(C(C)C)c3n2)s1`, with 1% (inactive). As to `O=C(NCc1nc2ccccc2[nH]1)c1ccc(Cl)c(S(=O)(=O)N2CCCC2)c1`, the inhibition was 1% (inactive).

Consider `CC1=C(C(=O)NC2CCC(C)CC2)C2(CCC(C)CC2)OC1=O` (stereo unspecified), for which the inhibition is 2% (inactive). For `CCOC(=O)C(C)C1(O)c2ccccc2-c2ncccc21` (stereo unspecified) the value was 0% (inactive); for `CC1=C/C(=C/N(C)c2ccccc2)C(=O)S1`, 1% (inactive). Then `CCOC(=O)CSC1=C(C#N)C(=O)NC2(CCCCC2)S1`, with 3% (inactive).

As to `COC(=O)C1=CN(C(C)C)C=C(C(=O)OC)C1c1cc2c(cc1Br)OCO2`, the inhibition is 0% (inactive). Regarding `CCOc1ccc(C2C(C#N)=C(N)Oc3cc(C)n(Cc4ccco4)c(=O)c32)cc1OC` (stereo unspecified), the inhibition is 2% (inactive). Consider `Cc1ccc(-c2nc3cc(N)ccc3o2)cc1`, for which the inhibition is 0% (inactive).

Regarding `CCOC(=O)C(NC(=O)c1ccccc1)(Nc1cc(C)on1)C(F)(F)F` (stereo unspecified), the inhibition is 0% (inactive). For `CN1CCN(c2nc3c(c(=O)[nH]c(=O)n3C)n2CCSc2nc3ccccc3s2)CC1` the value was 8% (inactive). For `Cc1cccn2c(=O)c3cc(C#N)c(=NC(=O)c4ccncc4)n(Cc4ccco4)c3nc12` the value was 0% (inactive).
